# According to PubChem BioAssay AID1566 (Sanford-Burnham Center for Chemical Genomics, 2009):
# “And” between values parts separate entries of the source, which are not always exact repeats. Identical values can stand only once. About 1,800 (0.62%) of roughly 290,000 compounds were called active. For the sample, actives were picked, then their nearest neighbours and some compounds at random. A number with no mark means an inactive call. No stated cut-off is given here; in the data, active means inhibition above about 50%; inactive means the rest.
# Assay: NOD2 signaling inhibitors, cell-based, luminescence, uHTS, HEK293 (AID 1566)
# Settings: HEK293 NOD2/NF-kB luciferase reporter, at 4 µM, hits give high values
row,Compound,inhibition
1,CCc1sc(NC(C)=O)nc1-c1ccccc1,-49.5%
2,Cc1ccc2nc(NC(=O)CSCc3ccccc3)sc2c1,-2.4%
3,CCOC(=O)c1ccc(N2C(=O)C(CC(N)=O)N(NC(=O)c3cccc(F)c3)C2=S)cc1 (centres undefined),4.2%
4,CC1(C)Cc2ccccc2C2=C(C(=O)N3CCCCCC3)C(=O)C(=O)N21,16.7%
5,S=C(NCc1ccncc1)Nc1ccccc1,16.2%
6,Cc1oc2c(C)c3oc(=O)c(CCC(=O)NCCCCCC(=O)O)c(C)c3cc2c1C,18.8%
7,COc1ccc(CC(=O)Nc2ccc(OC)nc2)cc1,6.1%
8,Cc1cc(=O)[nH]c(SCc2ccc(Cl)cc2Cl)n1,4.6%
9,Cc1ccc(C)c(S(=O)(=O)NCc2ccncc2)c1,22.5%
10,CCN1CCN(c2ccc(NC(=O)COc3ccc([N+](=O)[O-])cc3)cc2)CC1,-32.4%
11,CCOC(=O)c1cccc(NC(=O)COC)c1,4.6%
12,O=[N+]([O-])c1ccc(-c2c(O)c3ccccc3c3nc4ccccc4nc23)cc1,58.6% (active)
13,Cc1ccc2nc(C)c(CN3CCN(c4ccc([N+](=O)[O-])cc4Cl)CC3)n2c1,52.7% (active)
14,COc1ccc(Cc2nnc(SCc3ccc([N+](=O)[O-])cc3)o2)cc1,56.9% (active)
15,Cc1cc(-c2ccc([N+](=O)[O-])cc2)nc2ccccc12,-13.5%
16,Cc1ccc(C(=O)Nc2cc3ccccc3oc2=O)cc1,69.7% (active)
17,Nc1cc(S(=O)(=O)O)cc([N+](=O)[O-])c1O,8.2%
18,OCCNc1ncnc2ccc(Br)cc12,23%
19,N#Cc1c2n(c3c(=O)n(Cc4ccccc4Cl)cnc13)CCCCC2,16.9%
20,N#Cc1cc(-c2ccccc2)nc(Oc2ccccc2)n1,10.8%
21,COc1ccc(COC(=O)C2=C(C)NC(=O)NC2c2ccc(O)cc2)cc1 (centres undefined),5.6%
22,COC(=O)c1sc(S(=O)(=O)N2CCC(C(=O)O)CC2)c(C(=O)OC)c1C,-0.8%
23,CCCC(=O)N(CCN1CCOCC1)c1nc2c(OCC)cccc2s1,5.2%
24,Cc1cc(C2=NNC(=NC3CC3)SC2)c(C)n1Cc1ccco1,85.3% (active)
25,O=C(O)c1ccc(-n2cc(-c3cc4ccccc4oc3=O)[nH]c2=S)cc1,27.5%

row,Compound,inhibition
1,O=C(COC(=O)c1cccnc1Cl)c1ccc(Cl)cc1Cl,9.1%
2,O=C(N/N=C/c1ccc2c(c1)OCO2)c1ccc2c(c1)OCO2,-137%
3,CCOc1cc(/C=C2\C(=N)N3N=C(C)SC3=NC2=O)ccc1OCCOc1cccc(OC)c1,7.2%
4,Cn1c(=O)c2c(nc(Oc3ccccc3)n2C)n(C)c1=O,4.8% and 12.7%
5,Cc1nc2nc(SCc3ccc([N+](=O)[O-])cc3)[nH]c2cc1Br,-1%
6,CCCN(CCC)CC(O)COc1ccc2c(c1)OCO2 (centres undefined),4.6%
7,COc1ccc(CC(=O)Nc2cccnc2)cc1,-3%
8,COc1ccc(Cc2nc3ccc(C(=O)NCCn4cccn4)cc3o2)cc1,-0.5%
9,NS(=O)(=O)c1ccc(NC(=O)COC(=O)CCc2ccc(S(=O)(=O)N3CCOCC3)cc2)cc1,-3%
10,N#CC1=C(SCC(=O)Nc2ccc(C(=O)O)cc2)NC(=O)CC1c1ccco1 (centres undefined),-4.5%
11,O=c1sc2ccccc2c(N2CCOCC2)c1[N+](=O)[O-],8.4%
12,CCOc1ccc(N2C(N)=NC(N)=NC2(C)C)cc1,-5.6%
13,N#CCSc1nc(Nc2ccc3c(c2)OCO3)c2ccccc2n1,22%
14,COc1ccc(-n2c(C)cc(C3=NNC(=NC4CC4)SC3)c2C)cc1,-16.5%
15,C#CC(=O)N(c1cc(OC)ccc1OC)C(C(=O)NC1CCCC1)c1cccs1 (centres undefined),17%
16,CC(Oc1cc(C(F)(F)F)cc(C(F)(F)F)c1)C(=O)NC(N)=O (centres undefined),11.1%
17,Cc1c(/C(O)=C2/C(=O)C(=O)N(CCN3CCOCC3)C2c2cccnc2)cnn1-c1ccccc1 (centres undefined),8.5%
18,Cc1cccc(-c2nc3c(c(SCC(=O)N4CCOCC4)n2)Cc2c(CO)cnc(C)c2O3)c1,42.3%
19,C=CCn1c(C)cc(C2=NNC(=NCC)SC2)c1C,92.6% (active)
20,Cc1nnc(SCC(=O)Nc2cccc([N+](=O)[O-])c2)n1CC1CCCO1 (centres undefined),2.2%
21,COCCn1c(C)cc(C2=NNC(=Nc3ccc(OC)cc3)SC2)c1C,-9.9%
22,CN(Cc1cccnc1)C(=O)c1cc(COc2ccc3c(c2)CCCC3)on1,-14.6%
23,CC1(CC(=O)N/N=C/c2ccc(-c3ccc(C(=O)O)cc3)o2)OCCO1,17.9%
24,COCC(=O)Nc1nc2ccc(C)cc2s1,-98.9%
